Where “and” joins values, the source holds several entries; their conditions need not be identical. Equal values may be shown once. Calls of active or inactive are those of the source.
What was measured:
[1] = small molecules captured by biotinylated probe aFSTL3 – biochemical, small-molecule microarray, fluorescence 635/667, stem cell growth factor project, primary screen (AID 1064); conditions: higher = more signal;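 further: measures binding of the biotinylated anti-FSTL3 antibody to printed compounds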
[2] = binders from COS7 lysate, DM2A8 probe, primary screen, torsin A project, cell lysate, small-molecule microarray, fluorescence 635/667 (AID 1065); conditions: higher = more signal, COS7 lysate expressing mutant human TOR1A
[3] = small molecules captured by biotinylated probe aFGF2 – biochemical, small-molecule microarray, fluorescence 635/667, stem cell growth factor project, primary screen (AID 1067); conditions: higher = more signal;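 further: measures binding of biotinylated aFGF2 protein to printed compounds on slides; z-score merges feature fluorescence and signal-to-noise across triplicate slides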
[4] = small molecules captured by biotinylated probe aFGF10 – biochemical, small-molecule microarray, fluorescence 635/667, stem cell growth factor project, primary screen (AID 1071); conditions: higher = more signal;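 further: score merges 667 nm spot intensity and signal to noise from triplicate slides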
[5] = target: Neurogenic locus notch homolog protein 2 (Homo sapiens) (UniProt Q04721); experiment: small molecules binding Notch2 protein – biochemical, small-molecule microarray, 635 nm fluorescence, stem cell growth factors, primary screen (AID 1073); conditions: higher = more signal
[6] = target: Pro-neuregulin-1, membrane-bound isoform (Homo sapiens) (UniProt Q02297); experiment: small molecules binding neuregulin-1 protein – biochemical, small-molecule microarray, fluorescence 635/667, psychiatric disease protein project, primary screen (AID 1075); conditions: NRG1 binding, 635 nm fluorescence, higher = more signal;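 further: score combines 667 nm spot fluorescence with signal to noise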
Chain of Pro-neuregulin-1, membrane-bound isoform (Homo sapiens) (Q02297 whole entry, looked up, the tested form may be a part, canonical isoform): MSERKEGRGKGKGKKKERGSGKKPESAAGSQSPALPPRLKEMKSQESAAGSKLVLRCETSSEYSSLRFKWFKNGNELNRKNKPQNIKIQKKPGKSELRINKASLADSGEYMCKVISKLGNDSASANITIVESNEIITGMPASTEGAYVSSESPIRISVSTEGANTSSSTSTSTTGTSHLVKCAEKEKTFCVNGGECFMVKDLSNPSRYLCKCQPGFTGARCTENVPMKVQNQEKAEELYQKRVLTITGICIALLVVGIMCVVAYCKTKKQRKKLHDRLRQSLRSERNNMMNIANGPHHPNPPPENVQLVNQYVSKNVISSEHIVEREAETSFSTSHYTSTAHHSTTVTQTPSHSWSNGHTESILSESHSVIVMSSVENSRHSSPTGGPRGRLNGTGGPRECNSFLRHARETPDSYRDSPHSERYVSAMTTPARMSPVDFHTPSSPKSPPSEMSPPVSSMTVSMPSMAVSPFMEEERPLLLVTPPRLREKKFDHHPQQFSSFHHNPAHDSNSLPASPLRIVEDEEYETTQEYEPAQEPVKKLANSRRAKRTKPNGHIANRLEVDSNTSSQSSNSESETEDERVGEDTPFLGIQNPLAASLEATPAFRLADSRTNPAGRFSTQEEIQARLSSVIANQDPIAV

[7] = system: Neuregulin-1 EGF-like domain; experiment: small molecules binding NRG1 EGF domain – biochemical, small-molecule microarray, 635 nm fluorescence, primary screen (AID 1081); conditions: higher = more signal;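 further: binding of the protein to compounds printed on small-molecule microarray slides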
[8] = FRG1 expression reporter modulators in myotubes – cell-based, C2C12 myotubes, firefly/Renilla luciferase, luminescence, FRG1 inhibition for FSHD, primary screen (AID 1084); conditions: FRG1 promoter luciferase, higher = more signal, called active from +8 up or from −8 down
[9] = small molecules captured by biotinylated probe aFST – biochemical, small-molecule microarray, fluorescence 635/667, stem cell growth factor project, primary screen (AID 1086); conditions: higher = more signal;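 further: score merges 667 nm fluorescence with signal-to-noise of each printed compound spot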
[10] = binders of probe aHhip on microarray, primary screen, stem cell growth factor project, biochemical, small-molecule microarray, fluorescence 635/667 (AID 1087); conditions: higher = more signal;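 further: score merges spot fluorescence at 667nm with spot signal to noise ratio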
[11] = system: PRMT1 (protein arginine N-methyltransferase 1); experiment: small molecules binding arginine methyltransferase PRMT1 – biochemical, small-molecule microarray, 635 nm fluorescence, primary screen (AID 1088); conditions: higher = more signal;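 further: binding of Prmt1 protein to compounds spotted on small-molecule microarray slides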
[12] = growth effects on S. cerevisiae YJM789 – YJM789 clinical isolate, OD600, 24 h, basal, primary screen (AID 1089); conditions: higher = more signal, called active from +8 up or from −8 down;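 further: growth of clinical yeast isolate S. cerevisiae YJM 789 seeded 1000 cells per well; test concentration not given here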
[13] = S. pombe growth modifiers, basal conditions – strain 972, OD600, 24 h, no modulator, primary screen (AID 1090);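 further: basal condition with compound alone and no growth modifier present; test concentration not given here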; conditions: S. pombe 972 growth, higher = more signal, called active from +8 up or from −8 down
[14] = budding yeast growth modifiers under rapamycin – strain BY4716, OD600, 96 h, primary screen (AID 1091); further: test concentration not given here; conditions: S. cerevisiae BY4716 + rapamycin, higher = more signal, called active from +8 up or from −8 down
[15] = target: Torsin-1A-interacting protein 2 (Homo sapiens) (UniProt Q8NFQ8); experiment: small molecules binding lysate-expressed LULL1 – cell lysate, human LULL1 lysate, 635/667 nm fluorescence, primary screen (AID 1092); conditions: small-molecule microarray, hLULL1 lysate binding, 635 nm fluorescence; higher = more signal;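 further: probe is lysate of COS7 cells overexpressing human LULL1; score merges per-feature 667 nm fluorescence with signal-to-noise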
Chain of Torsin-1A-interacting protein 2 (Homo sapiens) (Q8NFQ8 whole entry, looked up): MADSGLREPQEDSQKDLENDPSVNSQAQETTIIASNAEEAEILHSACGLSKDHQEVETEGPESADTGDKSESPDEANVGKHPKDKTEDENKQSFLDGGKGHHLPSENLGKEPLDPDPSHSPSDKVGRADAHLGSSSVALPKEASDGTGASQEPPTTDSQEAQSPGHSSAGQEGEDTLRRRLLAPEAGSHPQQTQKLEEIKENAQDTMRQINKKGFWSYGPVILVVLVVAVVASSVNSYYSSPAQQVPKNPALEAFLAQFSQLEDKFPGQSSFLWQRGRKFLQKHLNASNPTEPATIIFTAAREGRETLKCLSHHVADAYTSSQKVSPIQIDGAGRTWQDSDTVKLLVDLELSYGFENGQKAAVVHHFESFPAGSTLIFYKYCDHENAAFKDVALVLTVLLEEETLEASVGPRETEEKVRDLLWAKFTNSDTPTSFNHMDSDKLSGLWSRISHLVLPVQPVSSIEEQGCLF

[16] = optical density change of DRC41 E. coli – strain DRC41, OD650, 24 h, E. coli filamentation project, primary screen (AID 1093);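 further: MC1000 strain lacking acrAB efflux and sulA so SOS filamentation is blocked; test concentration not given here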; conditions: E. coli DRC41 growth, higher = more signal, called active from +8 up or from −8 down
[17] = probe aLefty2 binding to arrayed compounds – biochemical, biotinylated probe, 635/667 nm fluorescence, primary screen (AID 1094); conditions: small-molecule microarray, higher = more signal;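 further: score merges spot fluorescence near 667 nm with spot signal-to-noise ratio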
[18] = system: Noggin (protein binding on small-molecule microarray); experiment: small molecules binding Noggin protein – biochemical, 635/667 nm fluorescence, primary screen (AID 1095); conditions: 635 nm fluorescence, higher = more signal;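 further: score merges 667 nm feature fluorescence with signal to noise over triplicate slides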
[19] = target: Neurogenic locus notch homolog protein 3 (Homo sapiens) (UniProt Q9UM47); experiment: small molecules binding NOTCH3 protein – biochemical, 635/667 nm fluorescence, primary screen (AID 1096); conditions: small-molecule microarray, 635 nm fluorescence, higher = more signal
Chain of Neurogenic locus notch homolog protein 3 (Homo sapiens) (Q9UM47 whole entry, looked up): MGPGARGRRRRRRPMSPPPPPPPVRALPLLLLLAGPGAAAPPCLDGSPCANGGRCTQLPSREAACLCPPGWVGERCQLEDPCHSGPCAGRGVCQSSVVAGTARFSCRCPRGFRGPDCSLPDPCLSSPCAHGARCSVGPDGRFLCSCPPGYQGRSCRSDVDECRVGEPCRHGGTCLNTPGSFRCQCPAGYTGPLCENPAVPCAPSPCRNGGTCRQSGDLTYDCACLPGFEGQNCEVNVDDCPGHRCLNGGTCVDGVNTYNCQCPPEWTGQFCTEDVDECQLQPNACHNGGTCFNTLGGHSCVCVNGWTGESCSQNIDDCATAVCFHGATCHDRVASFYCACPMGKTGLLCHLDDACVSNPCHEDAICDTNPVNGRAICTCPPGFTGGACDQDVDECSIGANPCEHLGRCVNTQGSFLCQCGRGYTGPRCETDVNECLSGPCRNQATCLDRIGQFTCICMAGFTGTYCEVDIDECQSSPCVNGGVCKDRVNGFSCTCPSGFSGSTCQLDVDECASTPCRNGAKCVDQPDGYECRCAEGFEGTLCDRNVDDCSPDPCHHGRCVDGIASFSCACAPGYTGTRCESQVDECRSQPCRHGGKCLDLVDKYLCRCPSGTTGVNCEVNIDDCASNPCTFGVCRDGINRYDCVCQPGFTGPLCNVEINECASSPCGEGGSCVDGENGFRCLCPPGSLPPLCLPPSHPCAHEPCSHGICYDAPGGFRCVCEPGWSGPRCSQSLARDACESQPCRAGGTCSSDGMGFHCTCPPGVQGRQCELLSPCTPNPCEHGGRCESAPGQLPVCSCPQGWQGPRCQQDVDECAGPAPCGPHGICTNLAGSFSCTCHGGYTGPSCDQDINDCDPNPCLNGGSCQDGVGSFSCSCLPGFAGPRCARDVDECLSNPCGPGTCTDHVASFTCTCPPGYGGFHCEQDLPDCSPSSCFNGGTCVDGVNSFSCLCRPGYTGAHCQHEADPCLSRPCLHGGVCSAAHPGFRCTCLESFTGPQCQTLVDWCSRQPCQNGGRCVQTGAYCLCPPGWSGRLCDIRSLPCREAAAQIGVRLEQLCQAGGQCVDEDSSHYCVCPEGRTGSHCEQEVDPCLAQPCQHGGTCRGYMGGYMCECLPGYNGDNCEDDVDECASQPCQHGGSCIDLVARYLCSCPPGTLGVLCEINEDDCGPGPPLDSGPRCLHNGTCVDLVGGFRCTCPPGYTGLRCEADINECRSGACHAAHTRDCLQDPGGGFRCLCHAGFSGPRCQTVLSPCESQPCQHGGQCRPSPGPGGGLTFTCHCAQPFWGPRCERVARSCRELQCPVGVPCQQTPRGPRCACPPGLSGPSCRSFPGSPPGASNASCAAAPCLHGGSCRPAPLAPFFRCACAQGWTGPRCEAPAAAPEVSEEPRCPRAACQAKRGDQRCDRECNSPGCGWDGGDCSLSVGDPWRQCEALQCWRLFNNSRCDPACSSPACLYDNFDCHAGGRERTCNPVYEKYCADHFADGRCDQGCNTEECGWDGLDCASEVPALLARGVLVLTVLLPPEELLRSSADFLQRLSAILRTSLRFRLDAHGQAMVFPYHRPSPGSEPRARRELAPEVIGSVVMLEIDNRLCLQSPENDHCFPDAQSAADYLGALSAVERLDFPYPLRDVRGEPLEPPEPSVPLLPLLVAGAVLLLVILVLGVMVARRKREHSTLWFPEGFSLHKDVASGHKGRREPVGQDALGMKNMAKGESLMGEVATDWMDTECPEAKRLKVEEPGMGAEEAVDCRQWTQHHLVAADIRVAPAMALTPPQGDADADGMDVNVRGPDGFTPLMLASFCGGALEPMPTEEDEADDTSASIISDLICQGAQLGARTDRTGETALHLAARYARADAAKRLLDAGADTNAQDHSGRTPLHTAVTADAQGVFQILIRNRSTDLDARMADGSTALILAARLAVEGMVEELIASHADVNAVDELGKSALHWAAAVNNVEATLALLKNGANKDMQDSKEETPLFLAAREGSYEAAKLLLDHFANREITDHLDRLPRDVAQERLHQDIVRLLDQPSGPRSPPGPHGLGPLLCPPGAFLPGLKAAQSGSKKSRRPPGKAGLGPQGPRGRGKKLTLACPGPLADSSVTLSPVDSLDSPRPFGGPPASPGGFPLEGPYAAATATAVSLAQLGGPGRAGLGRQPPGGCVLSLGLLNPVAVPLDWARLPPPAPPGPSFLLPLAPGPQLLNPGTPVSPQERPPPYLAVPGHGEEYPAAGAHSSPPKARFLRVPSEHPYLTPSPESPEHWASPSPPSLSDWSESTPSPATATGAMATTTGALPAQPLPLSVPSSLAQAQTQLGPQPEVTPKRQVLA

[20] = probe aEGFR binding to arrayed compounds – biochemical, biotinylated probe, 635/667 nm fluorescence, primary screen (AID 1097); conditions: small-molecule microarray, higher = more signal;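 further: probe is a biotinylated anti-EGFR antibody binding compounds printed on slides; score combines fluorescence near 667 nm and signal to noise of each spot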

CCCNC(=O)OC[C@H]1O[C@H](CCON=C(C)CCC(=O)OC[C@H]2O[C@H](C#Cc3ccccc3)C=C[C@@H]2Oc2ccc(C)cc2)C=C[C@@H]1Oc1ccc(OC)cc1
composite z-score [1]: 0.0836 | composite z-score [2]: -0.115 | composite z-score [3]: -0.124 | composite z-score [4]: -0.187 | composite z-score [5]: -0.0132 | composite z-score [6]: -0.21 | composite z-score [7]: -0.861 | z-score [8]: 0.751 (inactive) | composite z-score [9]: -0.244 | composite z-score [10]: 1.27 | composite z-score [11]: -0.164 | z-score [12]: -0.142 (inactive) | z-score [13]: -0.0152 (inactive) | z-score [14]: 0.794 (inactive) | composite z-score [15]: -0.575 | z-score [16]: 0.165 (inactive) | composite z-score [17]: -0.251 | composite z-score [18]: -0.346 | composite z-score [19]: -0.574 | composite z-score [20]: -0.12

C=CCN(C(=O)C(c1cccs1)N(C(=O)/C=C\C(=O)O)c1c(Cl)cccc1CO)C(C)(C)C (stereo not given)
composite z-score [1]: 1.49 and 1.64 | composite z-score [2]: -1.2 and -1.76 | composite z-score [3]: -0.232 and -0.235 | composite z-score [4]: -1.69 and -1.27 | composite z-score [5]: -1.86 and -2.21 | composite z-score [6]: -0.732 and -1.05 | composite z-score [7]: -0.301 and -0.512 | z-score [8]: 1.06 (inactive) and 1.34 (inactive) | composite z-score [9]: -0.791 and -0.727 | composite z-score [10]: 0.228 and -0.554 | composite z-score [11]: -0.971 and -0.911 | z-score [12]: -0.0947 (inactive) and -0.689 (inactive) | z-score [13]: -0.588 (inactive) and -0.587 (inactive) | z-score [14]: -0.351 (inactive) and -0.595 (inactive) | composite z-score [15]: -0.586 and 0.277 | z-score [16]: -0.717 (inactive) and -1.18 (inactive) | composite z-score [17]: 0.0765 and 0.231 | composite z-score [18]: -3.47 and -2.85 | composite z-score [19]: -1.89 and -1.83 | composite z-score [20]: -0.309 and -0.338

C=CCN(C(=O)C1N(c2ccc(CCO)cc2)C(=O)C2C(C(=O)O)C3C=CC21O3)c1ccc(OC)cc1 (stereo not given)
composite z-score [1]: 0.0619 and 0.336 | composite z-score [2]: -0.767 and -0.885 | composite z-score [3]: -0.226 and -0.276 | composite z-score [4]: -0.19 and -1.02 | composite z-score [5]: -0.903 and -1.23 | composite z-score [6]: -0.0224 and -1.32 | composite z-score [7]: 0.939 and -0.115 | z-score [8]: 4.82 (inactive) and -0.639 (inactive) | composite z-score [9]: -0.477 and -1.4 | composite z-score [10]: -0.132 and -0.236 | composite z-score [11]: -0.133 and -0.497 | z-score [12]: 0.156 (inactive) and -0.236 (inactive) | z-score [13]: 0.332 (inactive) and -0.577 (inactive) | z-score [14]: 0.131 (inactive) and -1.62 (inactive) | composite z-score [15]: 0.0657 and -1.42 | z-score [16]: 0.683 (inactive) and 2.67 (inactive) | composite z-score [17]: -0.0641 and 0.0524 | composite z-score [18]: -1.24 and -0.818 | composite z-score [19]: 0.0568 and -1.8 | composite z-score [20]: -0.302 and -0.367

CC(CO)N1C(=O)[C@@H]2C3C(=O)OCCC=C[C@H]3OC23C=CCN(Cn2nnc4ccccc42)C(=O)[C@@H]13 (stereo not given in full)
composite z-score [1]: 0.634 and 0.0762 | composite z-score [2]: -1.37 and 0.709 | composite z-score [3]: -0.187 and -0.0234 | composite z-score [4]: 0.0583 and 0.509 | composite z-score [5]: -1.7 and -0.0585 | composite z-score [6]: 1.32 and 1.91 | composite z-score [7]: 1.5 and 1.48 | z-score [8]: -0.191 (inactive) and 0.519 (inactive) | composite z-score [9]: -0.545 and -0.255 | composite z-score [10]: -0.137 and -0.228 | composite z-score [11]: -0.414 and 0.262 | z-score [12]: 1.52 (inactive) and -1.09 (inactive) | z-score [13]: 0.102 (inactive) and -0.115 (inactive) | z-score [14]: 0.73 (inactive) and -0.0895 (inactive) | composite z-score [15]: 0.145 and 3.01 | z-score [16]: 0.775 (inactive) and -0.175 (inactive) | composite z-score [17]: -0.223 and -0.0882 | composite z-score [18]: -1.78 and 0.0711 | composite z-score [19]: -0.391 and 0.347 | composite z-score [20]: -0.203 and -0.0828

Source: PubChem BioAssay
